SUMO Mot1 rescue: inhibitors of SUMOylation pathway: yeast Mot1-301 growth rescue | growth rescue, % at 18.8 µM | AID 2716 | hit rate 1% among 320,000 | S. cerevisiae Mot1-301 growth rescue, ATP luminescence, 38.5C; percent above DMSO median, 100 means doubled;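 active = every valid replicate shows activation above 250% relative to neutral control wells; inactive = the rest, any valid replicate at or below 250%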;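 also: OY570 slx delta 5 strain wells were the positive control but not used for scaling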
NadD inh: NadD (S. aureus) enzyme inhibition; purified NadD enzyme, colorimetric absorbance read-out; inhibition, % at 20 µM; hit rate 0.78% among 360,000; AID 602399; in the data active = inhibition above about 26%
FAS TE block: FAS thioesterase (human) inhibition; inhibition, % at 15 µM; recombinant FAS-TE, OMFH fluorogenic substrate, fluorescence endpoint; hit rate 0.67% among 360,000; P49327;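 active = compounds whose normalised, plate-corrected inhibition of enzyme fluorescence in the single-dose primary screen is 50% or more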;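 also: 0% = DMSO with enzyme and 100% = substrate without enzyme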
Calb FLC: affects C. albicans growth with fluconazole; C. albicans CaCi-2 (fluconazole-resistant clinical isolate) + fluconazole, Alamar Blue growth, 48 h; growth inhibition, % (concentration not given with the values); hit rate 0.57% among 300,000;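 active = growth inhibition above about 58% in most replicates, limit read from the data, passing the limit was not always enough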;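 also: all wells also contain fluconazole at 8 µg/ml as a sub-toxic cotreatment; 0% = median of DMSO wells and 100% = median of geldanamycin control wells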
ATG4B inh: ATG4B (human) cysteine protease inhibition. ATG4B cleavage of LC3-PLA2, NBD-HPC fluorescence, 1 h. inhibition, % at 8.33 µM. hit rate 0.51% among 340,000. AID 504462; in the data active = inhibition above about 40%
Target sequence (Q9Y4P1 whole entry, looked up): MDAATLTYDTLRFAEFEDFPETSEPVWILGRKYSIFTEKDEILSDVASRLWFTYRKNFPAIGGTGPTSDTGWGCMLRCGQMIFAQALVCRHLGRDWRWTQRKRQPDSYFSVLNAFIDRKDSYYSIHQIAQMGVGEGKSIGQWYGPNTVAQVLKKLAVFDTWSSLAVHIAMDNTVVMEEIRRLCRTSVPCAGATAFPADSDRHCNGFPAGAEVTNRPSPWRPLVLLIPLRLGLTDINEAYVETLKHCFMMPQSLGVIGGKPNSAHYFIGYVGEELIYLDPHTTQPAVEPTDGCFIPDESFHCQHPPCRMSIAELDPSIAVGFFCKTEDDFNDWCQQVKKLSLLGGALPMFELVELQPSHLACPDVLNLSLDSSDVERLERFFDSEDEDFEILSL
Active calls of the source: *. In the library only some 3.1% were active in any assay of this set; here they are far more common.

Results for Cc1cc(Br)c2[nH]cc(CCNC(=O)c3ccco3)c2c1 ?
SUMO Mot1 rescue: 56; NadD inh: -5; FAS TE block: 5; Calb FLC: 15; ATG4B inh: -2

Results for C[C@@H]1CCCCO[C@@H](CN(C)Cc2ccc(Cl)c(Cl)c2)[C@@H](C)CN([C@H](C)CO)C(=O)c2cc(NC(=O)CCC(F)(F)F)ccc2O1 ?
NadD inh: 5; FAS TE block: 23

Results for Cc1cccn2c(=O)c(/C=C(\C#N)S(=O)(=O)c3ccccc3)c(N3CCN(Cc4ccccc4)CC3)nc12 ?
SUMO Mot1 rescue: 0; NadD inh: 19; FAS TE block: 14; Calb FLC: -5; ATG4B inh: 40

Results for Cc1[nH]nc(-c2ccc(O)c(C)c2O)c1-c1cnn(-c2ccccc2)c1 ?
SUMO Mot1 rescue: -7; NadD inh: -3; FAS TE block: -6; Calb FLC: 106*; ATG4B inh: -6

Results for COc1ccc(C(=O)N/N=C(\C)CC(=O)Nc2cccc(C(F)(F)F)c2)cc1 ?
SUMO Mot1 rescue: -13; NadD inh: -5; FAS TE block: -1; Calb FLC: 2; ATG4B inh: -4

How did O=C(Oc1cc2oc(=O)c3c(c2cc1Cl)CCCC3)c1cccs1 do in these assays?
SUMO Mot1 rescue: 1; NadD inh: 7; FAS TE block: 43; Calb FLC: 95*; ATG4B inh: 21

What do the screens show for `COc1ccc(S(=O)(=O)N2CCCCC2)cc1NC(=O)c1ccc(N2CCCC2=O)cc1`?
SUMO Mot1 rescue: -3; NadD inh: 3; FAS TE block: 5; ATG4B inh: -57

How did CCOC(=O)c1ccc(N(CCC2CO2)S(=O)(=O)c2ccc(C)cc2)cc1 (configuration not stated) do in these assays?
NadD inh: -1; FAS TE block: 8; ATG4B inh: 10

Results for CC/C(C)=N/Nc1cccc([N+](=O)[O-])c1 ?
SUMO Mot1 rescue: 275*; NadD inh: 2; FAS TE block: 6; Calb FLC: 92*; ATG4B inh: 2

What do the screens show for `COc1ccc(-c2cc(C(F)(F)F)c(C#N)c(SCC(=O)O)n2)cc1OC`?
SUMO Mot1 rescue: 304*; Calb FLC: -1

How did C/C(CC(=O)Nc1ccc(Cl)c(C(F)(F)F)c1)=N\NC(=O)c1cc2ccccc2cc1O do in these assays?
SUMO Mot1 rescue: 4; NadD inh: 36*; FAS TE block: 24; Calb FLC: 3; ATG4B inh: 12

Results for Cc1ccc2c(c1)c(/C=C/c1cc[n+](C)cc1)c(C)n2C ?
SUMO Mot1 rescue: 11; NadD inh: 21; FAS TE block: -74; Calb FLC: 89*; ATG4B inh: -3

Results for O=C(Nc1ccccc1F)c1cccc(C(=O)Nc2ccccc2F)c1 ?
SUMO Mot1 rescue: 13; NadD inh: -6; FAS TE block: -1; Calb FLC: 7; ATG4B inh: -5

How did C[C@H](CO)N1C[C@H](C)[C@@H](CN(C)S(=O)(=O)c2ccc(Oc3ccccc3)nc2)OCc2cn(nn2)CCCC1=O do in these assays?
NadD inh: 0; FAS TE block: -8

Results for CC(C)CCOC(=O)C[N+](C)(C)CCOC1CC2CCC1(C)C2(C)C (configuration not stated) ?
SUMO Mot1 rescue: -8; NadD inh: 12; FAS TE block: 6; Calb FLC: 103*; ATG4B inh: 5

How did O=C(/C=C/c1cccs1)Nc1nccs1 do in these assays?
SUMO Mot1 rescue: 4; NadD inh: 8; FAS TE block: -9; Calb FLC: -2; ATG4B inh: -8

What do the screens show for `O=C(NCCCl)C1Cc2c(ccc3ccccc23)O1` (configuration not stated)?
SUMO Mot1 rescue: active; NadD inh: 4; FAS TE block: -4; Calb FLC: 25; ATG4B inh: 3

Results for Oc1ccc(N=Nc2ccccc2C(F)(F)F)c2cccnc12 ?
SUMO Mot1 rescue: -11; NadD inh: 2; FAS TE block: 2; Calb FLC: 98*; ATG4B inh: 0

Results for CCOC(=O)c1c(NC(=O)C2CCCO2)sc2c1CCC2 (configuration not stated) ?
NadD inh: -4; FAS TE block: 12; Calb FLC: -7; ATG4B inh: -1

How did O=C(N/N=C/c1ccc2c(c1)OCO2)/C(=C/c1ccc2c(c1)OCO2)NC(=O)c1ccccc1 do in these assays?
SUMO Mot1 rescue: 2; NadD inh: 18; FAS TE block: 7; Calb FLC: 5; ATG4B inh: -4

Compound activity (PubChem)
